The values below come from PubChem BioAssay AID540259 (Broad Institute, 2011).

Results with a measured potency or affinity are listed apart. The source made the active and inactive calls.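 Rule for the calls: active = cell killing, meaning signal decrease, with fitted half-maximal dose at or below ten times the top valid tested dose; inconclusive = poor fit, or flat curve with 30 to 70% signal loss; inactive = the rest.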

This assay is described as follows: HeLa cell cytotoxicity, dose response, cytotoxicity control for MITF activator project, CellTiter-Glo luminescence, cherry-pick samples (AID 540259). The note with it: HeLa viability, CellTiter-Glo ATP luminescence, 24 h; series mostly up to 35 µM.
On to `Cc1ccn2cc(C(=O)Nc3nnc(C)s3)nc2c1`, for which the outcome was inactive.

With `c1ccc2c(c1)NC1(CCCC1)n1c-2nc2ccccc21`, the compound was classed as inactive.

For `Clc1ccc(-n2nnc(-c3ncc[nH]3)n2)cc1Cl`, the outcome was inactive.

For the compound `Cc1ccc(NC(=O)CCCc2ccccc2)nc1`, the compound was classed as inactive.

Turning to `Cc1cccc(NC(=O)c2onc3c2CCCC3)c1C`, the compound was classed as inactive.

As for `COc1ccc(-c2nn(-c3ccccc3)cc2C#N)cc1`, the compound was classed as inactive.

`COc1ccc(NC(=S)c2ccccc2)cc1`: the outcome was inactive.

As for `Oc1nc(Nc2ccccc2)sc1/C=C1\C=Nc2ccccc21`, the outcome was inactive.

Turning to `COc1ccc(-c2cc(C(=O)Nc3ccccc3F)on2)cc1`, the compound was called inactive.

With `Cc1ccc(-c2csc(NC(=O)c3ccc(Br)cc3)c2C(=O)O)cc1`, the call was inactive.

With `Cc1cnc(NC(=O)Nc2ccc(Cl)cc2)s1`, the outcome was inactive.

Consider `CC(=O)c1ccc(Nc2ccc(-c3ccccc3C)nn2)cc1`, for which the compound was called inactive.

Take `NC(=O)c1cnn(-c2cc(Oc3ccccc3)ncn2)c1N`: the result was inactive.

On to `CC(C)CNC(=O)C1CCN(Cc2ccc(OCc3ccccc3)cc2)CC1`, for which the compound was called inactive.

For `c1ccc(-c2noc(CCC3CCCC3)n2)cc1`, the call was inactive.

Take `O=C(Cc1ccccc1)Nc1nc(-c2cccs2)cs1`: the compound was called inactive.

On to `C/C(=C\c1ccc(N)cc1)c1nc2ccccc2[nH]1`, for which the call was inactive.

For the compound `Nc1nc(COc2ccc3ccccc3c2)cs1`, the compound was called inactive.

For the compound `Nc1nc(CSc2ccccn2)nc(Nc2ccccc2)n1`, the compound was classed as inactive.

For `CSc1nc2ccc(NC(=O)c3cccs3)cc2s1`, the compound was classed as inactive.

With `O=C(CC1CCCC1)Nc1ccc(Br)cc1`, the compound was classed as inactive.

Take `c1csc(-c2nc(N3CCCCC3)no2)c1`: the outcome was inactive.

For the compound `Cc1cccc(-c2noc(Cc3ccccc3)n2)c1`, the compound was classed as inactive.

Turning to `Cc1ccc(N(O)C(=O)NCCCCNC(=O)N(O)c2ccc(C)cc2)cc1`, the outcome was inactive.

`Nc1nc2ccccc2cc1-c1cccs1`: the result was inactive.

Regarding `CCN(CC)C(=O)CCc1nnc(Cc2cccc(C(F)(F)F)c2)o1`, the call was inactive.

Take `Cc1nnc(NC(=O)c2ccc(N3CCCC3=O)cc2)s1`: the call was inactive.

For the compound `c1ccc2c(c1)CC/C2=N/Nc1nc2ccccc2[nH]1`, the compound was called inactive.

With `c1ccc(-c2nc3ccccc3[nH]2)cc1`, the compound was called inactive.

For `CCN=c1scc(-c2ccc(F)cc2)n1/N=C/c1ccccn1`, the call was inactive.

On to `COc1ccc(/C=C2\CCn3c2nc2ccccc2c3=O)cc1OC`, for which the compound was called inactive.

For `Cc1nc2ccc(NC(=O)Cc3c(F)cccc3Cl)cc2s1`, the compound was classed as inactive.

With `COc1ccc(-c2cn3nc(C)c(C)nc3n2)cc1OC`, the call was inactive.

Regarding `CCCC(=O)N/C(N)=N/c1nc2ccccc2o1`, the result was inactive.

Regarding `O=C(NCCSc1ccccn1)c1ccc(Cl)cc1Cl`, the call was inactive.

Consider `CCc1ccc2[nH]c3nc(C)cc(C)c3c(=O)c2c1`, for which the result was inactive.
